For seven molecules, Potency, outcome and max response results are on record in PubChem BioAssay (NCATS).

Inconclusive results are not listed. A number with no mark means an inactive call. Activity calls are given as the source filed them. Calls follow the shape of the dose curve; as a rule, active = well fitted curve in the direction sought with a large enough effect; inconclusive = small, poorly fitted or top-dose-only effect, or another doubt; inactive = no such curve, though single readings can be large; an effect the other way counts as inactive or inconclusive.

In one assay the test system is TAB109. The assay can be described thus: qHTS profiling for inhibitors of Plasmodium falciparum proliferation (AID 504749). Also: nearly all actives have a fitted effect of over 60% in size. Also: potency is read from the fitted curve at half-maximal effect. The settings on record: P. falciparum in erythrocytes, SYBR Green DNA, 72 h; series mostly up to 28.7 µM. Put shortly: (§1)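 Each compound contacts P. falciparum-infected red blood cells for 72 h at 37 C; lysis buffer (Tris, EDTA, saponin, Triton X, SYBR Green I) is added and fluorescence measured next morning; values normalized to controls.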
A general note: In qHTS, concentration-response curves come from the screen itself.

A further assay relates to TAB165. The description is as above. The settings on record: P. falciparum in erythrocytes, SYBR Green DNA, 72 h; series mostly up to 28.7 µM. Put shortly: as §1
A further assay deals with W2. The description is as above. The settings on record: P. falciparum in erythrocytes, SYBR Green DNA, 72 h; series mostly up to 28.7 µM. Put shortly: as §1
The test system of another assay is CRL-7250. The assay can be described thus: Cytotoxic Profiling of Annotated Libraries Using Quantitative High-Throughput Screening (AID 1296008). Also: nearly all actives have a fitted effect of over 60% in size. As to max response: % is scaled to controls: 0 for no effect and ±100 for the full control effect. The settings on record: Five cell lines viability, CellTiter-Glo ATP luminescence, 48-72 h; max response: hits give low values. The method, boiled down:
(§2)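 Cells exposed to compounds for 48 or 72 hr at 37 degrees Celsius. Viability read as ATP-coupled luminescence with CellTiter-Glo after 10 min at room temperature.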
Background: ATP-based viability assays read luminescence as a measure of living cells.

In assay [1] the test system is HaCat. The description is as above. The settings on record: Five cell lines viability, CellTiter-Glo ATP luminescence, 48-72 h; max response: hits give low values. Put shortly:
as §2

Assay [2] concerns NIH3T3. The description is as above. The conditions noted are these: Five cell lines viability, CellTiter-Glo ATP luminescence, 48-72 h; max response: hits give low values. The method, boiled down:
as §2

Assay [3] deals with HACAT. Briefly: qHTS assay to identify novel small-molecules to repurpose for Merkel cell carcinoma treatment (AID 1296009). Also: nearly all actives have a fitted effect of over 60% in size. Also: potency is read from the fitted curve at half-maximal effect. The settings on record: MCC and control cell lines, CellTiter-Glo viability, 72 h; at 44.8 µM (top of the series) unless noted. Put shortly: (§3)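 Dose-response viability screen; 72 hr exposure at 37 degree celsius; CellTiter-Glo added, 10 min room temperature, luminescence read; RLUs scaled between no-cell and DMSO wells.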

Another assay relates to MCC-13. The description is as above. The settings on record: MCC and control cell lines, CellTiter-Glo viability, 72 h; series mostly up to 46 µM. Put shortly: as §3
For the next assay, the system named is MCC-26. Described as above. The conditions noted are these: MCC and control cell lines, CellTiter-Glo viability, 72 h; series mostly up to 46 µM. Put shortly:
as §3

The next assay relates to MKL-1. The assay is described as above. The settings on record: MCC and control cell lines, CellTiter-Glo viability, 72 h; series mostly up to 46 µM. Put shortly:
as §3

For assay [4], the system named is NIH3T3. The description is as above. The settings on record: MCC and control cell lines, CellTiter-Glo viability, 72 h; at 44.8 µM (top of the series). Put shortly:
as §3

The subject of the next assay is UISO. Described as above. The settings on record: MCC and control cell lines, CellTiter-Glo viability, 72 h; series mostly up to 46 µM. Put shortly: as §3
The next assay relates to WaGa. Described as above. The conditions noted are these: MCC and control cell lines, CellTiter-Glo viability, 72 h; series mostly up to 46 µM. Put shortly:
as §3

Another assay deals with C33A. Briefly: Primary qHTS to identify gynecologic anti-cancer compounds using libraries of approved drugs and bioactive compounds (AID 1345084). Also: % is scaled to controls: 0 for no effect and ±100 for the full control effect; nearly all actives have a fitted effect of over 55% in size. The conditions noted are these: Gynecologic cancer cell panel viability, ATPlite luminescence, 48 h; series mostly up to 57.5 µM. Put shortly: (§4)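 48 h compound exposure at 37 C, 5% CO2; five-point qHTS. ATPlite luminescence readout of cell ATP.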

For a further assay, the system named is CAOV3. The description is as above. The conditions noted are these: Gynecologic cancer cell panel viability, ATPlite luminescence, 48 h; series mostly up to 57.5 µM. The method, boiled down: as §4
The next assay deals with TAB113. The assay can be described thus: qHTS profiling for inhibitors of Plasmodium falciparum proliferation (AID 504749). Also: nearly all actives have a fitted effect of over 60% in size. Also: potency is read from the fitted curve at half-maximal effect. The settings on record: P. falciparum in erythrocytes, SYBR Green DNA, 72 h; series mostly up to 28.7 µM. The method, boiled down: as §1
Another assay relates to HEK293. Briefly: Cytotoxic Profiling of Annotated Libraries Using Quantitative High-Throughput Screening (AID 1296008). Also: nearly all actives have a fitted effect of over 60% in size. As to max response: % is scaled to controls: 0 for no effect and ±100 for the full control effect. The conditions noted are these: Five cell lines viability, CellTiter-Glo ATP luminescence, 48-72 h; max response: hits give low values. Put shortly: as §2
For the next assay, the system named is KB-3-1. The assay is described as above. The conditions noted are these: Five cell lines viability, CellTiter-Glo ATP luminescence, 48-72 h; max response: hits give low values. The method, boiled down:
as §2

In another assay the test system is HEK293T. Briefly: qHTS assay to identify novel small-molecules to repurpose for Merkel cell carcinoma treatment (AID 1296009). Also: nearly all actives have a fitted effect of over 60% in size. Also: potency is read from the fitted curve at half-maximal effect. The settings on record: MCC and control cell lines, CellTiter-Glo viability, 72 h; at 44.8 µM (top of the series) unless noted. The method, boiled down:
as §3

For a further assay, the system named is MKL-2. Described as above. The settings on record: MCC and control cell lines, CellTiter-Glo viability, 72 h; series mostly up to 46 µM. Put shortly:
as §3

With `Cc1cc(CC(=O)O)c(C)n1-c1ccc(Cl)cc1`, the Potency result in the assay on TAB109, with MCC-13, with MCC-26, in the assay with MKL-1, in the assay with UISO and in the assay with WaGa was “inactive” each time. The Potency entry with C33A and in the assay on CAOV3 was “inactive” in each case. For the same molecule, the Potency was 14.1 µM (active) in the assay on TAB165 and 8.49 µM (active) in the assay on W2. Moreover, the outcome with CRL-7250, in the assay with HaCat [1], in the assay with NIH3T3 [2], in the assay with HACAT [3] and in the assay on NIH3T3 [4] was inactive.
For the molecule `CC(=O)Nc1ccc(OC(=O)c2ccccc2OC(C)=O)cc1`, the Potency entry with TAB109, with TAB113, with TAB165, with W2, in the assay on MCC-13 and in the assay with MCC-26 was “inactive” in each case. Also, the Potency entry in the assay with MKL-1, in the assay on MKL-2, in the assay on UISO, with WaGa and in the assay with C33A was “inactive” each time. The molecule was called inactive in the assay on HEK293, in the assay with HaCat [1], with NIH3T3 [2], in the assay with HACAT [3], in the assay on HEK293T and with NIH3T3 [4]. Moreover, the max response in the assay on KB-3-1 was -4.86%.
In the case of `COc1ccccc1N1CCN(CCCCNC(=O)c2ccc(-c3ccc(C(C)=O)cc3)cc2)CC1`, the Potency entry in the assay with TAB109, in the assay with TAB113, in the assay with TAB165, with W2, in the assay with MCC-13 and in the assay with MCC-26 was “inactive” each time. In addition, the Potency entry in the assay on MKL-1, in the assay on MKL-2, in the assay on UISO, in the assay on WaGa, with C33A and in the assay on CAOV3 was “inactive” in each case. In addition, the max response in the assay with CRL-7250 is -9.94%; with NIH3T3 [2], -11%. Moreover, the molecule was classed as inactive in the assay with HaCat [1] and with HACAT [3].
`O=C1OC(CN2CCOCC2)CN1/N=C/c1ccc([N+](=O)[O-])o1` (configuration not stated): the molecule was classed as inactive in the assay on CRL-7250. In addition, the max response in the assay with HaCat [1] is 2.11%; in the assay with KB-3-1, 2.54%; in the assay with NIH3T3 [2], -5.18%. For the same molecule, the Potency entry with MCC-13, in the assay on MCC-26, in the assay with UISO, in the assay on WaGa, in the assay with C33A and in the assay with CAOV3 was “inactive” in each case.
For the molecule `CO[C@H]1C=CO[C@@]2(C)Oc3c(C)c(O)c4c(O)c(c(/C=N/N5CCN(C)CC5)c(O)c4c3C2=O)NC(=O)/C(C)=C\C=C[C@H](C)[C@H](O)[C@@H](C)[C@@H](O)[C@@H](C)[C@H](OC(C)=O)[C@@H]1C`, the max response with CRL-7250 is 1.9%; with HaCat [1], -21.6%; with KB-3-1 it was -19.7%; in the assay with NIH3T3 [2], -0.808%. Also, the Potency entry with MCC-13, with MCC-26 and in the assay on C33A was “inactive” in each case. Moreover, the Potency in the assay on MKL-1 is 21.1 µM (active).
With `CN1CCN(c2cc3c(cc2F)c(=O)c(C(=O)O)cn3-c2ccc(F)cc2)CC1`, the Potency result with TAB113, in the assay on TAB165, in the assay on MCC-13, with MCC-26, with MKL-1 and in the assay with MKL-2 was “inactive” each time. In addition, the Potency entry in the assay on UISO, in the assay with WaGa, in the assay with C33A and in the assay with CAOV3 was “inactive” in each case. For the same molecule, in the assay on W2, the Potency is 12 µM (active). Moreover, the max response with CRL-7250 is -1.2%; with HaCat [1] it was 2%; with KB-3-1, -5.32%; in the assay with NIH3T3 [2], -2.14%.
On to `Cc1cccc(C)c1NC(=O)CN1CCCC1`, for which the Potency entry in the assay with TAB109, in the assay on TAB165, in the assay with MCC-13, in the assay with MCC-26, in the assay with MKL-1 and in the assay on MKL-2 was “inactive” each time. Also, the Potency entry in the assay on UISO, with WaGa, in the assay with C33A and with CAOV3 was “inactive” each time. Besides, the max response with HEK293 was 0.0979%; in the assay on KB-3-1, 8.28%; in the assay with NIH3T3 [2], 1.81%. The molecule was called inactive in the assay on HaCat [1] and in the assay with HACAT [3].
